# Assay results reported in the supplement of paper PMC12282887.
# ± gives the standard deviation of the averaged measurements.
# Key:
# Assay in all cases: promoter activity interaction Z-score (Lux/OD deviation from empty-vector control); higher = stronger promoter induction by the compound
# [1] = tested on: E. coli BW25113 acrABp lux reporter
# How it was run: (§1)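 Every compound was given at four 1:2 dilutions, in biological duplicates, to E. coli BW25113 carrying low-copy luxCDABE promoter reporters in wild-type or single-gene deletion backgrounds. Growth in 40 µl LB Lennox in 384-well plates at 37°C was followed by OD600 and luminescence readings every 30 min for 12 h, integrated over 0–8 h for wild type and 1–9 h for deletion strains, with wells below 10% of the median growth value excluded. Scores are Z-transformed residuals of growth-normalised luminescence fitted against a control.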
# [2] = tested on: E. coli BW25113 micFp lux reporter
# How it was run: as §1
# [3] = tested on: E. coli BW25113 ompFp lux reporter
# How it was run: as §1
# [4] = tested on: E. coli BW25113 robp lux reporter
# How it was run: as §1
# [5] = tested on: E. coli BW25113 soxSp lux reporter
# How it was run: as §1
# [6] = tested on: E. coli BW25113 tolCp lux reporter
# How it was run: as §1
# [7] = 0.12 µg/ml, genetic background: wild type
# [8] = 0.12 µg/ml, genetic background: ΔmarA
# [9] = 0.12 µg/ml, genetic background: Δrob
# [10] = 0.12 µg/ml, genetic background: ΔsoxS
# [11] = 0.24 µg/ml, genetic background: wild type
# [12] = 0.24 µg/ml, genetic background: ΔmarA
# [13] = 0.24 µg/ml, genetic background: Δrob
# [14] = 0.24 µg/ml, genetic background: ΔsoxS
# [15] = 0.48 µg/ml, genetic background: wild type
# [16] = 0.48 µg/ml, genetic background: ΔmarA
# [17] = 0.48 µg/ml, genetic background: Δrob
# [18] = 0.48 µg/ml, genetic background: ΔsoxS
# [19] = 1 µg/ml, genetic background: wild type
# [20] = 1 µg/ml, genetic background: ΔmarA
# [21] = 1 µg/ml, genetic background: ΔsoxS
smiles,measurement,setting,value
O=C(N[C@H](CO)[C@H](O)c1ccc([N+](=O)[O-])cc1)C(Cl)Cl [Chloramphenicol],promoter activity interaction Z-score,[1]; [7],0.22 ± 0.098
same,promoter activity interaction Z-score,[1]; [8],-0.0897 ± 1
same,promoter activity interaction Z-score,[1]; [9],0.368 ± 0.066
same,promoter activity interaction Z-score,[1]; [10],0.272 ± 0.11
same,promoter activity interaction Z-score,[1]; [11],0.636 ± 0.41
same,promoter activity interaction Z-score,[1]; [12],-0.23 ± 0.65
same,promoter activity interaction Z-score,[1]; [13],0.312 ± 0.071
same,promoter activity interaction Z-score,[1]; [14],0.433 ± 0.24
same,promoter activity interaction Z-score,[1]; [15],1.1 ± 0.056
same,promoter activity interaction Z-score,[1]; [16],-0.541 ± 0.59
same,promoter activity interaction Z-score,[1]; [17],0.7917 ± 0.0062
same,promoter activity interaction Z-score,[1]; [18],1.11 ± 0.52
same,promoter activity interaction Z-score,[1]; [19],1.46 ± 0.021
same,promoter activity interaction Z-score,[1]; [20],-1.09 ± 0.82
same,promoter activity interaction Z-score,[1]; [21],0.0905
same,promoter activity interaction Z-score,[2]; [7],-0.122 ± 0.054
same,promoter activity interaction Z-score,[2]; [8],-0.0498 ± 0.071
same,promoter activity interaction Z-score,[2]; [9],-0.238 ± 0.013
same,promoter activity interaction Z-score,[2]; [10],0.0558 ± 0.064
same,promoter activity interaction Z-score,[2]; [11],0.0837 ± 0.14
same,promoter activity interaction Z-score,[2]; [12],-0.057 ± 0.033
same,promoter activity interaction Z-score,[2]; [13],-0.128 ± 0.036
same,promoter activity interaction Z-score,[2]; [14],-0.0814 ± 0.0056
same,promoter activity interaction Z-score,[2]; [15],-0.548 ± 0.11
same,promoter activity interaction Z-score,[2]; [16],-0.166 ± 0.013
same,promoter activity interaction Z-score,[2]; [17],0.103 ± 0.18
same,promoter activity interaction Z-score,[2]; [18],0.183 ± 0.15
same,promoter activity interaction Z-score,[2]; [19],-1.17 ± 0.016
same,promoter activity interaction Z-score,[2]; [20],-0.119 ± 0.29
same,promoter activity interaction Z-score,[2]; [21],-0.534
same,promoter activity interaction Z-score,[3]; [7],0.809 ± 0.57
same,promoter activity interaction Z-score,[3]; [8],0.473 ± 0.32
same,promoter activity interaction Z-score,[3]; [9],0.576 ± 0.47
same,promoter activity interaction Z-score,[3]; [10],1.1 ± 0.088
same,promoter activity interaction Z-score,[3]; [11],1.81 ± 0.86
same,promoter activity interaction Z-score,[3]; [12],1.78 ± 0.49
same,promoter activity interaction Z-score,[3]; [13],1.2 ± 0.46
same,promoter activity interaction Z-score,[3]; [14],1.55 ± 0.91
same,promoter activity interaction Z-score,[3]; [15],0.1844 ± 0.0012
same,promoter activity interaction Z-score,[3]; [16],1.34 ± 0.83
same,promoter activity interaction Z-score,[3]; [17],0.797 ± 0.094
same,promoter activity interaction Z-score,[3]; [18],1.6 ± 0.38
same,promoter activity interaction Z-score,[3]; [19],-1.42 ± 0.36
same,promoter activity interaction Z-score,[3]; [20],-1.37 ± 0.11
same,promoter activity interaction Z-score,[3]; [21],-0.525
same,promoter activity interaction Z-score,[4]; [7],-0.00573 ± 0.3
same,promoter activity interaction Z-score,[4]; [8],-0.626 ± 0.41
same,promoter activity interaction Z-score,[4]; [9],-0.328 ± 0.36
same,promoter activity interaction Z-score,[4]; [10],0.732 ± 0.14
same,promoter activity interaction Z-score,[4]; [11],-0.692 ± 0.34
same,promoter activity interaction Z-score,[4]; [12],-0.0133 ± 0.15
same,promoter activity interaction Z-score,[4]; [13],-0.61 ± 0.2
same,promoter activity interaction Z-score,[4]; [14],-0.218 ± 0.31
same,promoter activity interaction Z-score,[4]; [15],-1.41 ± 0.4
same,promoter activity interaction Z-score,[4]; [16],-0.957 ± 0.41
same,promoter activity interaction Z-score,[4]; [17],-1.44 ± 0.12
same,promoter activity interaction Z-score,[4]; [18],-1.17 ± 0.88
same,promoter activity interaction Z-score,[4]; [19],-2.19 ± 0.21
same,promoter activity interaction Z-score,[4]; [20],-1.15 ± 0.94
same,promoter activity interaction Z-score,[5]; [7],-0.0492 ± 0.039
same,promoter activity interaction Z-score,[5]; [8],0.159 ± 0.13
same,promoter activity interaction Z-score,[5]; [9],0.217 ± 0.045
same,promoter activity interaction Z-score,[5]; [10],0.238 ± 0.14
same,promoter activity interaction Z-score,[5]; [11],0.299 ± 0.018
same,promoter activity interaction Z-score,[5]; [12],0.529 ± 0.11
same,promoter activity interaction Z-score,[5]; [13],0.189 ± 0.096
same,promoter activity interaction Z-score,[5]; [14],0.422 ± 0.29
same,promoter activity interaction Z-score,[5]; [15],0.645 ± 0.3
same,promoter activity interaction Z-score,[5]; [16],0.914 ± 0.026
same,promoter activity interaction Z-score,[5]; [17],0.721 ± 0.017
same,promoter activity interaction Z-score,[5]; [18],1.45 ± 1.5
same,promoter activity interaction Z-score,[5]; [19],1.67 ± 0.091
same,promoter activity interaction Z-score,[5]; [20],2.38 ± 0.034
same,promoter activity interaction Z-score,[5]; [21],1.71 ± 1.7
same,promoter activity interaction Z-score,[6]; [7],0.142 ± 1.1
same,promoter activity interaction Z-score,[6]; [8],-0.0323 ± 0.44
same,promoter activity interaction Z-score,[6]; [9],0.149 ± 0.77
same,promoter activity interaction Z-score,[6]; [10],-0.831 ± 0.55
same,promoter activity interaction Z-score,[6]; [11],0.339 ± 0.15
same,promoter activity interaction Z-score,[6]; [12],0.367 ± 0.84
same,promoter activity interaction Z-score,[6]; [13],-0.202 ± 1.4
same,promoter activity interaction Z-score,[6]; [14],0.0632 ± 1
same,promoter activity interaction Z-score,[6]; [15],0.356 ± 1.2
same,promoter activity interaction Z-score,[6]; [16],0.168 ± 0.82
same,promoter activity interaction Z-score,[6]; [17],-0.0545 ± 0.19
same,promoter activity interaction Z-score,[6]; [18],2.03 ± 0.53
same,promoter activity interaction Z-score,[6]; [19],-0.0529 ± 0.35
same,promoter activity interaction Z-score,[6]; [20],-0.256 ± 0.82
same,promoter activity interaction Z-score,[6]; [21],1.66 ± 0.93
